Where “and” joins values, the source holds several entries; their conditions need not be identical. Equal entries are not always repeated. In all, about 5,500 compounds went through this assay and about 2,000 (36%) were called active. Inconclusive results (about 18%) are left out. Cut-off read from the data, not from the text of the source: active = normalized growth mostly below about 0.91 (no sharp cut-off); inconclusive = no clear call, values can overlap the other calls; inactive = mostly above about 0.92. The list shows a part of the results.
Test: chemical genetic growth profiling, strain panel (AID 1159580);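 note: tested at 20 µM; growth read once vehicle control cultures reached saturation at 30 °C; 1 = growth at the plate median or of vehicle wells; lower values mean less growth of the strain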
Settings: S. cerevisiae deletion strains, growth OD
[1] = locus YAL040C, strain CLN3, stronger effect = lower value
[2] = locus YCL061C, strain MRC1 (second series), stronger effect = lower value
[3] = locus YER002W, strain NOP16, stronger effect = lower value
[4] = locus YJR075W, strain HOC1, stronger effect = lower value
[5] = locus YMR263W, strain SAP30, stronger effect = lower value
[6] = locus YNL153C, strain GIM3, stronger effect = lower value
[7] = locus YNL175C, strain NOP13, stronger effect = lower value
[8] = locus YNL197C, strain WHI3, stronger effect = lower value
[9] = locus YNL224C, strain SQS1, stronger effect = lower value
[10] = locus YOR083W, strain WHI5 (second series), stronger effect = lower value
[11] = locus YPL241C, strain CIN2, stronger effect = lower value

Measured: normalized growth

N[C@@H](CC(=O)O)C(=O)O
inactive: locus YAL013W, strain DEP1, stronger effect = lower value 1.01 | [1] 1.09 | [2] 1.01 | [3] 1.01 | [4] 1.01 | [5] 1 | [6] 1.02 | [7] 1 | [8] 1 | [9] 0.996 | [10] 0.955 | [11] 1.01

O=c1[nH]cnc2[nH]ncc12
inactive: locus YAL021C, strain ccr4, stronger effect = lower value 1.01 | locus YAL026C, strain drs2, stronger effect = lower value 1 | locus YAL030W, strain snc1, stronger effect = lower value 0.985 | [1] 1.01 | locus YBL061C, strain skt5, stronger effect = lower value 1 | locus YBR009C, strain hhf1, stronger effect = lower value 1 | locus YBR021W, strain FUR4, stronger effect = lower value 1.01 | locus YBR023C, strain chs3, stronger effect = lower value 1 | locus YBR171W, strain sec66, stronger effect = lower value 1.01 | locus YBR229C, strain ROT2, stronger effect = lower value 1.01 | locus YBR231C, strain swc5, stronger effect = lower value 1.02 | locus YBR279W, strain paf1, stronger effect = lower value 1 | locus YCL011C, strain gbp2, stronger effect = lower value 1.01 | locus YCL016C, strain dcc1, stronger effect = lower value 1.01 | locus YCL029C, strain bik1, stronger effect = lower value 1.02 | [2] 0.996 | locus YCL069W, strain vba3, stronger effect = lower value 1.01 | locus YCR088W, strain abp1, stronger effect = lower value 0.993 | locus YDL005C, strain med2, stronger effect = lower value 0.998 | locus YDL035C, strain GPR1, stronger effect = lower value 0.997 | locus YDL040C, strain nat1, stronger effect = lower value 0.988 | locus YDL074C, strain BRE1, stronger effect = lower value 0.996 | locus YDL101C, strain DUN1, stronger effect = lower value 1.01 | locus YDL134C, strain PPH21, stronger effect = lower value 0.993 | locus YDL185W, strain tfp1, stronger effect = lower value 1.02 | locus YDL192W, strain arf1, stronger effect = lower value 1.01 | locus YDR001C, strain nth1, stronger effect = lower value 0.992 | locus YDR069C, strain doa4, stronger effect = lower value 1.04 | locus YDR101C, strain arx1, stronger effect = lower value 1 | locus YDR137W, strain rgp1, stronger effect = lower value 0.993 | locus YDR159W, strain sac3, stronger effect = lower value 1.02 | locus YDR162C, strain NBP2, stronger effect = lower value 1.01 | locus YDR195W, strain ref2 0.958 | locus YDR297W, strain sur2, stronger effect = lower value 1 | locus YDR318W, strain mcm21, stronger effect = lower value 1.01 | locus YDR334W, strain swr1, stronger effect = lower value 1.03 | locus YDR335W, strain msn5, stronger effect = lower value 1.01 | locus YDR388W, stronger effect = lower value 1.02 | locus YDR392W, strain spt3, stronger effect = lower value 0.966 | locus YDR502C, strain sam2, stronger effect = lower value 1.01 | locus YEL003W, strain gim4, stronger effect = lower value 1.01 | locus YEL037C, strain rad23, stronger effect = lower value 1.01 | locus YEL061C, strain CIN8 (second series), stronger effect = lower value 1.02 | locus YEL061C, strain CIN8, stronger effect = lower value 1 | [3] 1 | locus YER015W, strain faa2, stronger effect = lower value 1.01 | locus YER016W, strain bim1, stronger effect = lower value 0.97 | locus YER110C, stronger effect = lower value 1.03 | locus YER111C, strain swi4, stronger effect = lower value 1 | locus YER155C, strain BEM2 (second series), stronger effect = lower value 1.01 | locus YER155C, strain BEM2, stronger effect = lower value 1.01 | locus YER167W, strain BCK2, stronger effect = lower value 0.999 | locus YFR010W, strain ubp6, stronger effect = lower value 1.01 | locus YGL078C, strain dbp3, stronger effect = lower value 1.01 | locus YGL086W, strain mad1, stronger effect = lower value 1 | locus YGL167C, strain pmr1, stronger effect = lower value 1.01 | locus YGL173C, strain kem1, stronger effect = lower value 0.998 | locus YGL227W, strain vid30, stronger effect = lower value 1.01 | locus YGL240W, strain doc1, stronger effect = lower value 1.04 | locus YGL248W, strain PDE1, stronger effect = lower value 1.01 | locus YGL253W, strain hxk2, stronger effect = lower value 0.995 | locus YGR135W, strain pre9, stronger effect = lower value 1.01 | locus YGR252W, strain gcn5, stronger effect = lower value 0.989 | locus YHR013C, strain ard1, stronger effect = lower value 0.968 | locus YHR027C, strain rpn1, stronger effect = lower value 1 | locus YHR030C, strain SLT2, stronger effect = lower value 1.01 and 0.983 | locus YHR079C, strain IRE1 (second series), stronger effect = lower value 1.02 | locus YHR079C, strain IRE1, stronger effect = lower value 1.04 | locus YHR094C, strain hxt1, stronger effect = lower value 1.03 | locus YHR129C, strain ARP1, stronger effect = lower value 1 | locus YHR142W, strain chs7, stronger effect = lower value 0.998 | locus YHR200W, strain rpn10, stronger effect = lower value 1.03 | locus YIL066C, strain RNR3, stronger effect = lower value 1.01 | locus YIL073C, strain SPO22, stronger effect = lower value 1.04 | locus YIL125W, strain kgd1, stronger effect = lower value 1.02 | locus YIR030C, strain dcg1, stronger effect = lower value 1.01 | locus YJL092W, strain hpr5, stronger effect = lower value 1.01 | locus YJL095W, strain BCK1 (second series), stronger effect = lower value 1.01 | locus YJL095W, strain BCK1, stronger effect = lower value 1.02 and 1.03 | locus YJL115W, strain asf1, stronger effect = lower value 1.02 | locus YJL129C, strain trk1, stronger effect = lower value 1.01 | locus YJL134W, strain LCB3, stronger effect = lower value 0.999 | locus YJL154C, strain vps35, stronger effect = lower value 1.01 | locus YJL164C, strain tpk1, stronger effect = lower value 0.981 | locus YJL166W, strain qcr8, stronger effect = lower value 1.02 | locus YJL168C, strain set2, stronger effect = lower value 1.02 | locus YJL187C, strain SWE1 (second series), stronger effect = lower value 1.02 | locus YJL187C, strain SWE1, stronger effect = lower value 1.01 | locus YJR043C, strain POL32, stronger effect = lower value 0.988 | locus YJR066W, strain TOR1, stronger effect = lower value 0.974 | [4] 1.01 | locus YKL009W, strain mrt4, stronger effect = lower value 1.02 | locus YKL068W, stronger effect = lower value 1.01 | locus YKL085W, strain MDH1 (second series), stronger effect = lower value 1 | locus YKL085W, strain MDH1, stronger effect = lower value 1 | locus YKL160W, strain elf1, stronger effect = lower value 1 | locus YKR001C, strain vps1, stronger effect = lower value 1.01 | locus YKR026C, strain gcn3, stronger effect = lower value 1.06 | locus YKR091W, strain srl3, stronger effect = lower value 0.999 | locus YLL001W, strain dnm1, stronger effect = lower value 1.01 | locus YLL026W, stronger effect = lower value 1 | locus YLL041C, strain sdh2, stronger effect = lower value 0.987 | locus YLR027C, strain aat2, stronger effect = lower value 1.01 | locus YLR039C, strain RIC1, stronger effect = lower value 1 | locus YLR058C, strain SHM2, stronger effect = lower value 1.01 | locus YLR102C, strain apc9, stronger effect = lower value 1.02 | locus YLR113W, strain HOG1, stronger effect = lower value 1.02 | locus YLR221C, strain rsa3, stronger effect = lower value 1.01 | locus YLR258W, strain gsy2, stronger effect = lower value 1 | locus YLR262C, strain YPT6 (second series), stronger effect = lower value 1 | locus YLR262C, strain YPT6, stronger effect = lower value 1.04 | locus YLR268W, strain sec22, stronger effect = lower value 1.02 | locus YLR320W, strain mms22, stronger effect = lower value 0.992 | locus YLR330W, strain CHS5, stronger effect = lower value 1 | locus YLR342W, strain FKS1 (second series), stronger effect = lower value 0.982 | locus YLR342W, strain FKS1, stronger effect = lower value 1.02 | locus YLR357W, strain rsc2, stronger effect = lower value 0.998 | locus YLR370C, strain arc18, stronger effect = lower value 1.01 | locus YLR371W, strain rom2, stronger effect = lower value 1.01 | locus YLR384C, strain iki3, stronger effect = lower value 1 | locus YLR418C, strain cdc73, stronger effect = lower value 1.01 | locus YML016C, strain PPZ1, stronger effect = lower value 1.01 | locus YML032C, strain rad52, stronger effect = lower value 1.01 | locus YML120C, strain ndi1, stronger effect = lower value 1.02 | locus YML124C, strain tub3, stronger effect = lower value 1.02 | locus YMR058W, strain fet3, stronger effect = lower value 1.02 | locus YMR078C, strain ctf18, stronger effect = lower value 1.02 | locus YMR125W, strain sto1, stronger effect = lower value 0.998 | locus YMR129W, stronger effect = lower value 1.01 | locus YMR205C, strain PFK2, stronger effect = lower value 0.998 | locus YMR223W, strain ubp8, stronger effect = lower value 1.01 | locus YMR231W, strain pep5, stronger effect = lower value 1 | [5] 0.997 | locus YMR307W, strain GAS1, stronger effect = lower value 1.02 and 1.01 | locus YNL067W, strain RPL9B, stronger effect = lower value 1.02 | locus YNL071W, strain lat1, stronger effect = lower value 1.02 | [6] 1.03 | [7] 1.01 | locus YNL183C, strain NPR1, stronger effect = lower value 0.977 | [8] 1.01 | locus YNL209W, strain ssb2, stronger effect = lower value 0.998 | [9] 0.994 | locus YNL233W, strain BNI4, stronger effect = lower value 1.01 | locus YNL248C, strain rpa49, stronger effect = lower value 1.04 | locus YNL250W, strain rad50, stronger effect = lower value 1.01 | locus YNL271C, strain bni1, stronger effect = lower value 1.02 | locus YNL298W, strain CLA4, stronger effect = lower value 1.01 | locus YNL307C, strain MCK1, stronger effect = lower value 1.03 | locus YNL322C, strain KRE1 (second series), stronger effect = lower value 0.993 | locus YNL322C, strain KRE1, stronger effect = lower value 1.01 | locus YNR049C, strain mso1, stronger effect = lower value 1.02 | locus YNR052C, strain pop2, stronger effect = lower value 1.02 | locus YOL006C, strain TOP1, stronger effect = lower value 1.05 | locus YOL012C, strain htz1 0.934 | locus YOL147C, strain pex11, stronger effect = lower value 1.01 | locus YOR001W, strain rrp6, stronger effect = lower value 1.05 | locus YOR061W, strain CKA2, stronger effect = lower value 1.01 | locus YOR069W, strain VPS5, stronger effect = lower value 1 | locus YOR070C, strain gyp1, stronger effect = lower value 0.996 | locus YOR080W, strain dia2, stronger effect = lower value 1.02 | [10] 1.04 | locus YOR083W, strain WHI5, stronger effect = lower value 1.05 | locus YOR106W, strain vam3, stronger effect = lower value 1.03 | locus YOR136W, strain idh2, stronger effect = lower value 1.02 | locus YOR144C, strain elg1, stronger effect = lower value 1.01 | locus YOR184W, strain ser1, stronger effect = lower value 1.01 | locus YOR231W, strain MKK1, stronger effect = lower value 1.03 | locus YOR265W, strain rbl2, stronger effect = lower value 1.01 | locus YOR270C, strain vph1, stronger effect = lower value 1.08 | locus YOR290C, strain snf2, stronger effect = lower value 0.993 | locus YOR316C, strain cot1, stronger effect = lower value 1.01 | locus YPL051W, strain arl3, stronger effect = lower value 1.01 | locus YPL078C, strain atp4, stronger effect = lower value 1.03 | locus YPL106C, strain sse1, stronger effect = lower value 1.01 | locus YPL240C, strain hsp82, stronger effect = lower value 1 | [11] 1 | locus YPL256C, strain CLN2, stronger effect = lower value 1 | locus YPR119W, strain clb2, stronger effect = lower value 1.02 | locus YPR141C, strain kar3, stronger effect = lower value 1.03 | locus YPR163C, strain tif3, stronger effect = lower value 1.03 | locus YPR167C, strain met16, stronger effect = lower value 1.02 | strain wtn01, stronger effect = lower value 1
